Experimental data published in PubChem BioAssay (NCI).
The panel holds about 83,000 compounds, 20% with a hit somewhere; the sample as a whole holds those more often.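 Compound tested at a single concentration for 48 hours in 96-well plates; a percent growth value below 10 was scored as active.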 A number with no mark means an inactive call. The source made the active and inactive calls.

What was measured:
Experiment in all cases: NCI-60 one-dose screen, 48 h (100 = growth as untreated, 0 = no growth, -100 = all killed)
Details in all cases: 10 µM unless noted
NCI-H23 lung = test system: NCI-H23 lung
NCI-H226 lung = test system: NCI-H226 lung
NCI-H322M lung = test system: NCI-H322M lung
HOP-62 NSCLC = test system: HOP-62 NSCLC
NCI-H460 lung = test system: NCI-H460 lung
HOP-92 NSCLC = test system: HOP-92 NSCLC
NCI-H522 lung = test system: NCI-H522 lung
A549/ATCC NSCLC = test system: A549/ATCC NSCLC
786-0 renal = test system: 786-0 renal
COLO 205 colon = test system: COLO 205 colon
DU-145 prostate = test system: DU-145 prostate
K-562 leukemia = test system: K-562 leukemia
MALME-3M melanoma = test system: MALME-3M melanoma
MDA-MB-231 breast = test system: MDA-MB-231 breast
RXF 393 renal = test system: RXF 393 renal
SF-268 CNS = test system: SF-268 CNS
SF-295 CNS = test system: SF-295 CNS
SF-539 CNS = test system: SF-539 CNS
UACC-257 melanoma = test system: UACC-257 melanoma
M14 melanoma = test system: M14 melanoma

Compound	growth (NCI-H23 lung)	growth (NCI-H226 lung)	growth (NCI-H322M lung) [%]	growth (HOP-62 NSCLC)	growth (NCI-H460 lung)	growth (HOP-92 NSCLC)	growth (NCI-H522 lung)	growth (A549/ATCC NSCLC) [%]	growth (786-0 renal)	growth (COLO 205 colon)	growth (DU-145 prostate)	growth (K-562 leukemia)	growth (MALME-3M melanoma)	growth (MDA-MB-231 breast)	growth (RXF 393 renal)	growth (SF-268 CNS)	growth (SF-295 CNS) [%]	growth (SF-539 CNS)	growth (UACC-257 melanoma)	growth (M14 melanoma)
Cc1ccc(S(=O)(=O)N2CCCC2CO)cc1 (stereo not given)	84.9%	99.9%	93.6	188%	99.9%	76.9%	90.7%	103	100%	103%	104%	114%	83.8%	100%	103%	101%	112	94.4%	107%	95.1%
O=C(Cn1c2c(c3ccccc31)CCCC2)Nc1ccc(-c2nc3ccccc3s2)cc1	94.5%	106%	101	102%	101%	89.6%	94.9%	105	109%	104%	98.8%	74.4%	105%	96%	105%	97.6%	103	102%	106%	108%
CN(C)CCCC1(c2ccc(F)cc2)OCc2cc(-c3cccc4[nH]ccc34)ccc21 (stereo not given)	75.2%	65.7%	61.5	16.2%	-23.3% (active)	30.6%	28%	28.3	37%	-64.2% (active)	18.9%	-4.22% (active)	-91.6% (active)	40.8%	37.6%	41%	20	14%	-5.65% (active)	-68.4% (active)
CCOC(=O)C1=NN(c2ccccc2)C(=O)/C1=C\N1C(=O)CC(=O)NC1=S	99%	92.5%	96	90.1%	106%	102%	88.8%	103	106%	103%	110%	98.2%	97.6%	91.8%	117%	93.9%	103	100%	105%	93.7%
CCN(CC)CCOc1ccc(-c2c(-c3ccccc3)c(=O)oc3ccccc23)cc1	94.8%	82.7%	110	95.5%	95.8%	84.3%	71.6%	92	85%	81.2%	121%	92.1%	87.2%	88.7%	71.9%	87.4%	104	92.6%	86.3%	88.2%
CO/N=C(/C)c1ccc(NC(=O)CSc2nnc(-c3ccncc3)n2-c2ccccc2)cc1	46.9%	24.2%	84.9	39.2%	15.9%	3.16% (active)	-8.08% (active)	68.4	-43.1% (active)	104%	52%	91.6%	32.2%	42.7%	4.02% (active)	13.4%	33	-31.2% (active)	50.6%	74.8%
COc1cc(-c2csc(NC(=O)c3cc(-n4cnc(C)c4)cc(C(F)(F)F)c3)n2)cc(OC)c1OC	61.2%	58%	67	72.4%	33.8%	6.13% (active)	38.5%	60.2	60.2%	84.9%	56.4%	26.8%	67.7%	61.3%	66.7%	68.6%	57.9	90.9%	81.9%	66.7%
CC12CCC3c4ccccc4CCC3(CO1)C2 (stereo not given)	98.3%	95.8%	94.7	95.5%	105%	105%	94.6%	106	118%	101%	121%	99.9%	95.1%	124%	93.4%	107%	77.2	104%	110%	128%
Cc1ccc(/C=C2\CN(C(=O)OC(C)(C)C)C/C(=C\c3ccc(C)cc3)C2=O)cc1	56.6%	84.9%	98.7	94.9%	53%	84.1%	58.4%	81.5	56.5%	51.6%	38.7%	3.47% (active)	83.5%	88.3%	99.4%	49.1%	89.9	90.4%	79.4%	43%
Cc1ccccc1NC(=O)c1sc2nc(C)c(C(=O)/C=C/c3ccccc3)cc2c1N	43.3%	26.2%	55.5	9.21% (active)	0.299% (active)	37%	17.9%	14.3	-16.9% (active)	64.1%	10.5%	13%	59.7%	3.85% (active)	-26.7% (active)	11.8%	14	-34.4% (active)	68.5%	4.85% (active)
O=C(c1ccc(-c2nc(CSc3nc4ccccc4s3)no2)cc1)N1CCSCC1	52.9%	68.4%	100	75.9%	69.6%	66.4%	19.7%	52.1	90.6%	87.8%	81.9%	36.6%	66.3%	64.6%	110%	77.1%	40.6	80.3%	35.7%	79.9%
CC[C@@H](C(=O)[C@@H](C)[C@@H](O)[C@H](C)[C@@H]1O[C@@H]([C@@H](CC)C(=O)NCCc2ccc(F)cc2)CC[C@@H]1C)C1O[C@]2(C=CC(=O)[C@]3(CC[C@@](C)([C@H]4CC[C@](O)(CC)[C@H](C)O4)O3)O2)[C@H](C)C[C@@H]1C (stereo not given in full)	24.8%	24.2%	76.7	36%	35%	-0.474% (active)	33.3%	20.3	50.3%	29.5%	50.5%	17%	36%	13.8%	42.7%	24.2%	18.4	47.7%	43.5%	25.4%
O=C1Nc2ccc(Br)cc2/C1=N/c1n[nH]c(=S)s1	93.3%	99.4%	107	89%	106%	94.8%	93.4%	98	97.8%	114%	106%	90.8%	107%	105%	109%	91.5%	101	99.7%	99.6%	99.8%
O=C(CI)NC1Oc2ccccc2-c2oc(=O)c(-c3ccccc3)cc21 (stereo not given)	-55.7% (active)	-43.3% (active)	105	-3.99% (active)	0.996% (active)	-72.4% (active)	-75.6% (active)	94.7	-79.3% (active)	-53.5% (active)	-93.8% (active)	-13% (active)	-77.1% (active)	-68.8% (active)	-89.4% (active)	-72.2% (active)	87.4	-89.5% (active)	77.3%	-39.8% (active)
Cn1cc(-c2nc(-c3c[nH]c4ccncc34)cs2)c2ccccc21	86%	87.6%	82.5	60.4%	-37.7% (active)	53.9%	66.8%	42.1	77.3%	-67.3% (active)	44%	-33.2% (active)	54%	25.2%	70.8%	77.3%	65.5	78.7%	91.2%	-71.5% (active)
